From ChEMBL document CHEMBL4513216, “Probing the Open Global Health Chemical Diversity Library for Multistage-Active Starting Points for Next-Generation Antimalarials” (ACS Infect Dis, 2020)
About 2,700 (4%) of roughly 68,000 compounds showed an effect of 50% or more. What follows is part of a selection rich in strong results, with near analogues and random picks from the rest.

What follows are compounds tested on Plasmodium berghei (assay: Screen against P. berghei liver stage (PbLuc), transformed with Luciferase, at 2uM). Settings: tested at 2 uM.
Type: functional, HepG2

Row | SMILES | INHIBITION [%]
1 | Cn1cc(C(=O)Nc2ccc(CC(=O)NCC(F)(F)F)cc2)nn1 | 78.24
2 | CC(Cn1ccnc1)NC(=O)N1CCN(Cc2ccco2)CC1 (stereo unspecified) | 32.64
3 | Cc1ncsc1C(=O)N(C)Cc1ccncc1 | -25.22
4 | COCCN(C)C[C@@H]1CN(C(=O)c2sc3ccccc3c2C)C[C@@H]1CO | 25.45
5 | NCC1[C@H]2CN(Cc3cccc(Cl)c3)C[C@@H]12 (stereo partly specified) | 45.77
6 | CCS(=O)(=O)N1CCC2(CCN(Cc3ccc(C)o3)C2)C1 (stereo unspecified) | 9.53
7 | Fc1cccc(Cl)c1CN1CCn2c(nnc2C2CC2)C1 | 7.67
8 | CN(C)Cc1cnc2n1CCN(C(=O)NC1CCCC1)CC2 | 16.03
9 | COC(CNC(=O)c1ccc(NC(C)=O)cc1)c1cccc(Cl)c1 (stereo unspecified) | -8.34
10 | Cc1c(C(C)NC(=O)Nc2ccc(F)cc2F)cnn1C (stereo unspecified) | -41.11
11 | CC(=O)NCCNC(=O)NCCCc1cccc(F)c1 | 31.55
12 | COc1ccc(CC(=O)N2CCCC(c3nncn3C)C2)cc1 (stereo unspecified) | 14.26
13 | Cc1cc(-c2cnc(C)nc2CN(C)C(=O)c2ccccn2)on1 | -0.54
14 | CCOc1ccc(NC(=O)N2CCOC(C(N)=O)C2)cc1Cl (stereo unspecified) | 51.4
15 | CCOC(=O)N1CCN(c2nc(CCN)nc3sc(C)c(C)c23)CC1 | 17.89
16 | CN1C(=O)[C@@H]2CC[C@H]1CN(Cc1cccc(OCc3ccccn3)c1)C2 | 26.75
17 | CCN(Cc1ccoc1)C(=O)NC1CCN(C(=O)OC(C)(C)C)C1 (stereo unspecified) | 7.93
18 | CSc1ccc2c(C)cc(N[C@@H](C)CO)nc2c1 | 71.67
19 | Cc1[nH]ccc1C(=O)N1CCC2(CC1)c1nc[nH]c1CCN2S(C)(=O)=O | 0.31
20 | Cc1ccc(CN2C[C@H]3CN(Cc4ccccc4Cl)CCN3C2=O)cc1 | 40.83
21 | CC(C)c1nc(CN2CCCC(Cn3cncn3)C2)cs1 (stereo unspecified) | 5.52
22 | O=S(=O)(c1cc(F)cc(F)c1)N1CCC(Oc2ccc(Cl)cn2)CC1 | 20.5

Row | SMILES | INHIBITION [%]
23 | CCn1c(C)cc(C(=O)NCc2cccc(S(=O)(=O)NC)c2)c1C | 62.01
24 | CCOC(C)c1noc(CN(C)C(=O)c2ccncc2)n1 (stereo unspecified) | 20.14
25 | COC(=O)CC1CCCCN1CC(=O)Nc1cc(F)ccc1F (stereo unspecified) | 30.82
26 | CN(Cc1ccccc1)CC1(O)CCCN(CC(C)(C)C)C1=O (stereo unspecified) | 16.64
27 | CC(C)c1cc(NC(=O)CNC2CCCN(c3cccnn3)C2)on1 (stereo unspecified) | 53.98
28 | CCC(O)CN1CCN(C(=O)CCSC)CC1 (stereo unspecified) | -38.59
29 | O=C(Nc1nccs1)C1CCCN1Cc1ccccn1 (stereo unspecified) | 12.47
30 | NC(=O)c1cc(-n2cc(-c3cccc(C(=O)O)c3)cn2)cs1 | 29.13
31 | Cc1ccc(O)c(CNCC(C)c2nc3ccccc3o2)n1 (stereo unspecified) | 35.36
32 | N#Cc1ccc(SCCC(=O)O)cc1 | 1.8
33 | O=C(Cc1ccccc1Cl)NCCN1CCC(c2cccs2)CC1 | 28.43
34 | NCC1[C@H]2CN(CCc3ccccc3)C[C@@H]12 (stereo partly specified) | -7.41
35 | Cc1cc(OCC(=O)N2CCCC(c3noc(C)n3)C2)no1 (stereo unspecified) | 6.3
36 | O=C(CCn1c(C(F)(F)F)cc2cccnc21)N1CCOCC1 | 48.65
37 | CC(C)c1ccc2c(c1)CCCN2C(=O)CN(C)S(C)(=O)=O | -20.21
38 | CCC(CC)C(=O)N1CCOC2(CNC2)C1 | 58.95
39 | COc1cccc(CN2CCCC2c2c(C)nn(C)c2C)c1 (stereo unspecified) | 61.53
40 | CC(NC1CCSCC1)c1ccccc1-n1cccn1 (stereo unspecified) | 27.52
41 | O=C(Cn1cccn1)N1CCc2[nH]nc(-c3ccc4c(c3)OCO4)c2C1 | 37.41
42 | O=C(c1cccc(-n2cccn2)c1)N1CCCOC(CN2CCCC2)C1 (stereo unspecified) | 33.9
43 | COc1ccccc1C(C)(C)NC(=O)Nc1ccc(F)c(C(N)=O)c1 | 20.21
44 | Cc1nsc(C(=O)NCCc2ccccc2)n1 | -7.16

Row | SMILES | INHIBITION [%]
45 | Cc1nccc(NCc2cc3n(n2)CCCN(S(C)(=O)=O)C3)n1 | 8.89
46 | COc1ccc(CN2CCCC3(CCN(c4ccsc4)C3=O)C2)cc1 (stereo unspecified) | 7.21
47 | CC(C)NS(=O)(=O)c1cc(C(=O)O)cc(-c2ccccc2CN(C)C)c1 | 58.24
48 | c1ccc(CN2CCCC(CNc3ncnc4c3CCNCC4)C2)cc1 (stereo unspecified) | 29.87
49 | c1cc(CN2CCC3(CCOCC3COCC3CC3)CC2)ccn1 (stereo unspecified) | 50.17
50 | Clc1ccc(COCC2CCN(Cc3ccccn3)CC2)cc1 | -7.16
51 | Cc1ccccc1CN(CCN(C)C)Cc1ccccc1C(=O)O | 4.12
52 | CCCc1nc(C(=O)NCCN2CCC(c3ccccc3C)C2)cs1 (stereo unspecified) | 6.88
53 | CCc1noc(CS(=O)(=O)Cc2ccccc2C)n1 | 30.59
54 | Cc1nc(C(=O)N(C)C2CC(=O)N(Cc3ccccc3)C2=O)cs1 (stereo unspecified) | 50.42
55 | O=C(NC1CCCC1)c1nc(COc2ccc3c(c2)OCO3)no1 | -11.86
56 | COCC(=O)N1CC[C@H]2C[C@H](c3nnc(C4CC4)o3)O[C@@H]2C1 | 50.61
57 | CCS(=O)(=O)N1CCc2nc(N3CCOCC3)nc(N(C)C)c2CC1 | 21.57
58 | CCOc1ccc(Oc2cc(CN)ccn2)cc1 | 16.95
59 | CC(C)CC(CCO)CNC(=O)N1CC(C)(C)C1(C)C (stereo unspecified) | -6.69
60 | c1coc(-c2nnc(CN3CCCC(CN4CCCCCC4)C3)o2)c1 (stereo unspecified) | -22.43
61 | CC(C)NC(=O)N1CCC2(CC1)C(=O)NCCN2Cc1ccccc1 | 5.69
62 | Cc1ccc(C(=O)NCc2ccc(N(C)C)cc2)cn1 | 8.73
63 | Cc1cccc(C2(CNC(=O)CO)CCCC2)c1 | 35.23
64 | CCOc1ccc(Cl)c(C(=O)NCCC(=O)Nc2ccncc2)n1 | 39.54
65 | COc1ccc(CC(=O)N2CCCN(c3ccc(C#N)cc3)CC2)cc1 | -28.34
66 | CSCCC(NC(N)=O)C(=O)Nc1ccc(-n2cccn2)nc1 (stereo unspecified) | -0.41

Row | SMILES | INHIBITION [%]
67 | O=C(c1cc(-c2ccco2)nc2c(Cl)cccc12)N1C[C@H]2CNC[C@H]2C1 | 35.46
68 | Cc1nc(-n2nc(C3CC3)cc2NC(=O)C(C)C)[nH]c(=O)c1C | 55.52
69 | Cc1ccc(-n2ncc(C(=O)N(C)C3CCN(C)CC3)c2N)cc1C | -11.1
70 | N#CC1CCCN(c2ncnc3c2CCN(Cc2ccccc2)CC3)C1 (stereo unspecified) | 51.9
71 | COCc1ccccc1NC(=O)NC(C)c1ccc(C)o1 (stereo unspecified) | 53.19
72 | COCC(=O)NCCn1ccc2c(OC)cccc21 | 50.32
73 | Cc1cc(=O)c2cc(F)ccc2n1CC(=O)O | -30.92
74 | Cc1noc(C)c1CN1CCC2(CCN(Cc3cccc(F)c3)CC2)C1 | 24.04
75 | CCSC(C)C(=O)N1CCC(c2nn(C)c(=O)n2-c2ccccc2)CC1 (stereo unspecified) | -45.11
76 | CCN(CC)C(=O)COc1ccnc2cc(OC)ccc12 | 50.42
77 | COc1cccc2c1OCC(CNC(=O)Cc1csc(C(C)=O)c1)C2 (stereo unspecified) | 19.13
78 | CCOCc1ccc(CNC(=O)N2CCC(C(N)=O)C2)cc1 (stereo unspecified) | 47.23
79 | OCCn1nccc1C1CCN(CCOc2ccccc2)CC1 | 39.72
80 | O=C(NC1CC1)[C@H]1C[C@H]2OCC[C@H]2N(Cc2ccc3ccccc3n2)C1 | 0.91
81 | COc1ccc(CN2CCC3(CC(=O)N(c4cccc(F)c4)C3)C2)cc1 (stereo unspecified) | 40.4
82 | O=C(NCC1CCCN1Cc1ccccc1)NCC1(O)CCC1 (stereo unspecified) | -19.78
83 | O=C(CCCc1ccccn1)N1CCCC1c1noc(C2CC2)n1 (stereo unspecified) | 30.91
84 | Cc1nc(Cn2c(=O)cnc3ccccc32)n(C)n1 | -48.07
85 | Cc1ccc(C(=O)N2CCC3(CC2)CCN(Cc2ccccn2)C3=O)o1 | 2.5
86 | FC1(F)CCN(Cc2cccnc2)CC12CCN(c1ccccc1)C2 (stereo unspecified) | 31.41
87 | CO[C@@H]1CCN(C(=O)c2cc(C)on2)C[C@@H]1Cc1ccccc1 | 52.91
88 | CCc1nnc(NC(=O)NCCN(C)C(=O)OC(C)(C)C)s1 | -23.06

Row | SMILES | INHIBITION [%]
89 | COc1ccccc1Oc1ncccc1CNC(=O)[C@@H](N)[C@@H](C)O | -4.93
90 | CC(C)CN1C(=O)CO[C@@H]2CN(C(=O)N(C)C)C[C@H]21 | -20.67
91 | Cc1cccc(=O)n1CCC(=O)N1CC[C@@](O)(C2CCC2)[C@H](C)C1 | -11.55
92 | Cc1cnn(CC2CCCN2C(=O)c2sccc2C#N)c1 (stereo unspecified) | 16.25
93 | COCC1Cn2nnc(-c3cnn(C)c3)c2CN1Cc1ccc(C)o1 (stereo unspecified) | 56.76
94 | CCSC1=Nc2c(cnn2-c2ccc(Cl)cc2)C2=NCCCN12 | 51.78
95 | Cc1cc(CC(=O)N(C)Cc2cccc(OC(C)C)c2)n[nH]1 | -75.84
96 | CC(C)(C)c1cnc(CNc2cccc(Cn3cnnc3)c2)o1 | -3.4
97 | O=C(Cc1cccs1)N1CCCC(CNS(=O)(=O)Cc2ccccc2)C1 (stereo unspecified) | -40.36
98 | O=C(CN1C=Nc2ccccc2S1(=O)=O)NC1CCCCC1 | -4.97
99 | O=C(C1CCCN1Cc1nc(-c2ccco2)no1)N1CCSCC1 (stereo unspecified) | 58.05
100 | CCNC(=O)C(C)NC(=O)Nc1ccccc1SC(F)(F)F (stereo unspecified) | -16.18
101 | c1ncn(CC2CCCN(Cc3nc(C4CC4)no3)C2)n1 (stereo unspecified) | -8.84
102 | CCS(=O)(=O)N(C)C1CCN(C(=O)c2cccc(Cl)c2)CC1 | -41.98
103 | Oc1cccc(-c2cc(CC3(N(CC4CC4)CC4CC4)COC3)no2)c1 | -4.2
104 | Cc1ncc(C(=O)N2CCCN(Cc3ccccc3F)CC2)c(O)n1 | 52.74
105 | CC1CCN(CCNC(=O)c2scnc2Cl)CC1 | 47.87
106 | CC(=O)N1CCN(C(=O)c2cnn(-c3ccccc3Cl)c2)CC1 | -90.79
